Data on 20 molecules can be found in PubChem BioAssay (NCI).

Assay [1] is described as follows: NCI Yeast Anticancer Drug Screen. Data for the rad50 strain (AID 155).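 Further: 0% = growth of vehicle-only cultures of the same strain.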 The conditions noted are these: S. cerevisiae rad50 strain growth inhibition, stronger effect = higher value; at 50.0 µM unless noted. The method, boiled down:
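A DNA repair-deficient yeast mutant serves as the test organism; compound-induced growth inhibition is calculated against vehicle-treated cells.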

A short description of assay [2]: NCI Yeast Anticancer Drug Screen. Data for the mec2-1 strain (AID 157). The conditions noted are these: S. cerevisiae mec2-1 strain, stronger effect = higher value; at 50.0 µM unless noted. The method, boiled down: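 Vehicle-treated cultures served as reference for growth inhibition of compound-exposed mec2-1 yeast.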
Assay [3] in a line: NCI Yeast Anticancer Drug Screen. Data for the sgs1 mgt1 strain (AID 161).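 Further: 0% = growth of cultures given vehicle only.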 The conditions noted are these: S. cerevisiae sgs1 mgt1 strain, stronger effect = higher value; at 50.0 µM unless noted. The method, boiled down:
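Inhibition of yeast growth, normalised to vehicle-treated controls, is reported for a strain bearing genetic alterations in DNA damage repair.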

The nature of assay [4]: NCI Yeast Anticancer Drug Screen. Data for the cln2 rad14 strain (AID 165).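 Further: 0% = growth equal to vehicle treated cultures.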 The conditions noted are these: S. cerevisiae cln2 rad14 strain, stronger effect = higher value; at 50.0 µM unless noted. The gist of the method:
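Each compound was tested on cln2 rad14 yeast. Inhibition of growth was calculated against vehicle-exposed controls.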

Assay [5] can be described thus: NCI Yeast Anticancer Drug Screen. Data for the bub3 strain (AID 167). To be noted: S. cerevisiae bub3 mutant strain, stronger effect = higher value; at 50.0 µM unless noted. The method, boiled down: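 Inhibition values come from growth of compound-treated mutant yeast normalised to vehicle-treated controls.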
Assay [6] in a line: NCI Yeast Anticancer Drug Screen. Data for the mlh1 rad18 strain (AID 175). The conditions noted are these: S. cerevisiae mlh1 rad18 strain growth inhibition, stronger effect = higher value; at 50.0 µM unless noted. The gist of the method: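 Vehicle-treated cultures served as the reference for growth inhibition in a yeast strain carrying DNA damage repair alterations exposed to each compound.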

The panel holds about 79,000 compounds, 15% with a hit somewhere; the sample as a whole holds those more often. Values without a mark were called inactive. Active and inactive are the calls of the source. No stated cut-off is given here; in the data, active means growth inhibition above about 70%; inactive means the rest.

Consider `CCCCCCCCC(=O)Nc1cccc(O)c1`, for which the growth inhibition in assay [1] is -6.7%; in assay [2] it was -12.4%; in assay [3], -8.45%; in assay [4] it was -48.6%; in assay [5] it was -26.4%; in assay [6], -13.8%.
Take `N#CCCC1(CCC#N)CCCC(CCC#N)(CCC#N)C1=O`: the growth inhibition in assay [1] is 2%; in assay [2], 7.6%; in assay [3], 2.15%; in assay [4], -51.5%; in assay [5], 16.8%; in assay [6], 11.2%.
Regarding `Cc1ccccc1OC(=O)Oc1ccccc1C`, the growth inhibition in assay [1] is 8.7%; in assay [2], -2.6%; in assay [3], 4.8%; in assay [4], 1%; in assay [5] it was 21.1%; in assay [6], 21.9%.
As for `CCN(CCO)C(=O)Nc1ccc(Cl)cc1`, the growth inhibition was -6.1% in assay [1]; -31.6% in assay [2]; 11.1% in assay [3]; 8.6% in assay [4]; 0.55% in assay [5]; -7.65% in assay [6].
As for `O=C1N(Cc2ccccc2)CCN1Cc1ccccc1`, the growth inhibition in assay [1] is -37.1%; in assay [2], -24.6%; in assay [3], -11.7%; in assay [4], 20.2%; in assay [5] it was 0.6%; in assay [6], -22.9%.
For `CC1=C(C(=O)Nc2ccccc2)C(c2ccccc2Cl)C(C(=O)Nc2ccccc2)=C(C)N1`, the growth inhibition in assay [1] was 14.8%; in assay [2] it was -0.35%; in assay [3], -6.25%; in assay [4], 14.4%; in assay [5], -11.7%; in assay [6], 6.65%.
With `CC1CCC(C(=O)O)(C(Br)C(=O)O)CC1` (stereo not given), the growth inhibition in assay [1] was -14.5%; in assay [2] it was -12.7%; in assay [3] it was -12.8%; in assay [4], -27.9%; in assay [5] it was -20.8%; in assay [6], -3.3%.
With `O=c1[nH]c(=O)n(C2CC(O)C(CO)O2)cc1OCCCc1ccccc1` (stereo not given), the growth inhibition in assay [1] is -27.8%; in assay [2], 0.75%; in assay [3], 12.2%; in assay [4] it was 13.8%; in assay [5], -0.5%; in assay [6], -3.2%.
As to `NC(CCn1cnc2c(=O)[nH]cnc21)C(=O)O` (stereo not given), the growth inhibition in assay [1] was 4.1%; in assay [2], 10.3%; in assay [3] it was 6.7%; in assay [4], -31.6%; in assay [5], -12.8%; in assay [6] it was -11.7%.
Consider `CCCCOC/N=C(/N)NC#N`, for which the growth inhibition in assay [1] is 10.9%; in assay [2] it was 2.15%; in assay [3], -5.2%; in assay [4], 28.6%; in assay [5] it was -4.1%; in assay [6], 17.7%.
As for `CCOC(=O)C(C)NC(=O)NC12CC3CC(CC(F)(C3)C1)C2` (stereo not given), the growth inhibition is 31.3% in assay [1]; 10.6% in assay [2]; 3.1% in assay [3]; 6.35% in assay [4]; 8.45% in assay [5]; -0.2% in assay [6].
Regarding `CCOC(C)C(Nc1ccc(C(=O)O)cc1)C(=O)Nc1ccc(C(=O)O)cc1` (stereo not given), the growth inhibition in assay [1] is 9.8%; in assay [2], 2%; in assay [3], 4.5%; in assay [4], -29.4%; in assay [5] it was -5.6%; in assay [6], -10.7%.
As for `O=C(/C(Cl)=N/O)c1ccc(O)c(O)c1`, the growth inhibition is 30.3% in assay [1]; 14.8% in assay [2]; 18.2% in assay [3]; 24.6% in assay [4]; 47.2% in assay [5]; 19.9% in assay [6].
Regarding `COc1ccc2ncccc2c1[N+](=O)[O-]`, the growth inhibition is -5.55% in assay [1]; -44.3% in assay [2]; -5.8% in assay [3]; -14.5% in assay [4]; -23.4% in assay [5]; -18.6% in assay [6].
For the molecule `O=[N+]([O-])c1cccc(Br)c1`, the growth inhibition in assay [1] was 25.9%; in assay [2] it was 22.8%; in assay [3], -10.7%; in assay [4], -52.6%; in assay [5], 3.45%; in assay [6], 5.75%.
For the molecule `C=CCOc1cc2c(cc1C(CC)c1ccc(OCc3ccccc3)cc1)OCO2` (stereo not given), the growth inhibition in assay [1] was 31.9%; in assay [2], 5.2%; in assay [3], -2.85%; in assay [4] it was 13.9%; in assay [5] it was 0.9%; in assay [6], -10.2%.
Take `NC(=O)c1ncc(Cl)cc1Cl`: the growth inhibition in assay [1] was 21.1%; in assay [2], 2.5%; in assay [3] it was 14.3%; in assay [4] it was 5.8%; in assay [5] it was 0.55%; in assay [6] it was 25.1%.
On to `CC(=O)NC1C(OCc2ccccc2)OC(CO)C(O)C1OCC(=O)NC(C)C(=O)NC(CCC(=O)NCCCCCNc1c2ccccc2nc2cccc([N+](=O)[O-])c12)C(N)=O` (stereo not given), for which the growth inhibition was 78.8% (active) in assay [1]; 87.3% (active) in assay [2]; 79% (active) in assay [3]; 78.8% (active) in assay [4]; 53.5% in assay [5]; 89% (active) in assay [6].
As for `CCOC(=O)C(C)NC(=O)c1ccccc1` (stereo not given), the growth inhibition in assay [1] is 0.25%; in assay [2] it was -8.5%; in assay [3] it was -14.6%; in assay [4], -52.2%; in assay [5], 5.5%; in assay [6], 0.75%.
Regarding `CC1(c2nc3ccccc3[nH]2)CCC(C(N)=O)C(C)(C)O1` (stereo not given), the growth inhibition in assay [1] is 1.5%; in assay [2], -13.2%; in assay [3], -19.8%; in assay [4], -2.55%; in assay [5] it was -16.9%; in assay [6], -10.6%.
